Measured values as given in PubChem BioAssay (Tox21).
Records with an inconclusive call do not appear. Values without a mark were called inactive. Calls of active or inactive are those of the source. The call rests on the fitted dose curve; in most records, active means well fitted cell-killing curve with a large enough effect in the repeat runs; inconclusive means weak or mixed curves, or effect the other way; inactive means no such curve, though single readings can be large or run the other way.

Assay: qHTS assay to identify small molecule antagonists of the progesterone receptor (PR) signaling pathway - cell viability counter screen (AID 1346798); further: nearly all actives have a fitted effect of over 50% in size
Details: PR-UAS-bla HEK293T viability, CellTiter-Glo luminescence, 16 h; series mostly up to 92.4 µM
Excerpt: National Center for Advancing Translational Sciences [NCATS]
NIH Chemical Genomics Center [NCGC]
U.S. Environmental Protection Agency [EPA]
National Institutes of Environmental Health Sciences [NIEHS]
National Toxicology Program [NTP]
U.S. Food and Drug Administration [FDA]
Progesterone receptor (PR), a nuclear hormone receptor, plays an important role in development, metabolic homeostasis and reproduction. It is activated by the steroid hormone progesterone. Endocrine disrupting chemicals (EDCs) and their interactions with steroid hormone receptors like PR causes disruption of normal endocrine function. To identify the compounds that inhibit PR signaling, a PR-UAS-bla GripTite cell line i.e. PR-UAS-bla HEK293T (Invitrogen, Carlsbad, CA, USA) containing a beta-lactamase reporter gene under the control of an UAS response element was used to screen Tox21 10K compound library. The cytotoxicity of the Tox21 compound library against the PR-bla cell line was tested in parallel by measuring the cell viability using CellTiter-Glo assay in the same wells.
Tox21 Assay Protocol Summary:
PR-UAS-bla HEK293T cells were dispensed at 3,000 cells/4 uL of assay medium containing 2% charcoal stripped FBS per well into black wall/clear-bottom 1536-well plates using a Multidrop Combi (ThermoFisher Scientific, Waltham, MA) dispenser. After the assay plates were incubated at a 37C and 5% CO2 for 4 hr, 23 nL of compounds dissolved in DMSO, positive controls or DMSO only was transferred to the assay plate by a Pintool station (Kalypsys, San Diego, CA), followed by addition of 1 uL of R5020 in assay medium using a Flying Reagent Dispenser (FRD, Aurora Discovery, San Diego, CA). The plates were incubated at 37C and 5% CO2 for 16 hr. Then 1 uL of LiveBLAzer B/G FRET substrate was added using a Flying Reagent Dispenser, the plates were incubated at room temperature for 2 hours, and fluorescence intensity was measured by an Envision plate reader (PerkinElmer, Shelton, CT). For cell viability readout that measures cytotoxicity, 4 uL/well of CellTiter-Glo reagent was added into the assay plates using a FRD. After 30 min incubation at room temperature, the luminescence intensity in the plates was measured using a ViewLux (PerkinElmer) plate reader.
On the % scale 0 is the no-effect control and ±100 the full control effect.

Question: For `CC(=O)Nc1ccc(OC(=O)c2ccccc2OC(C)=O)cc1`, which outcome is on record?
Answer: Its outcome is “inactive”.

Question: With `c1ccc2cnccc2c1` as the molecule, how does the outcome read?
Answer: The outcome was “inactive”.

Question: With `COc1cc2c(cc1OC)CN(C(=O)[C@H](C)N[C@@H](CCc1ccccc1)C(=O)O)[C@H](C(=O)O)C2` as the molecule, how does the outcome read?
Answer: Its outcome is “inactive”.

Question: For `CCCc1ccc(O)cc1`, which outcome is on record?
Answer: The outcome was “inactive”.

Question: Which outcome does the source give for `CC1(C)O[C@H]2CC(=O)OC[C@]23[C@H]2CC[C@@]4(C)[C@H](c5ccoc5)OC(=O)[C@H]5O[C@]54[C@]2(C)C(=O)C[C@@H]13` here?
Answer: Its outcome is “inactive”.

Question: Which outcome does the source give for `CC1=NN(c2ccc(S(=O)(=O)O)cc2)C(=O)C1` here?
Answer: The outcome was “inactive”.

Question: With `CC(=O)OCC(=O)Nc1cc(C#N)cc(NC(=O)COC(C)=O)c1Cl` as the molecule, how does the outcome read?
Answer: Its outcome is “inactive”.

Question: Which outcome does the source give for `N#CCC(=O)NN` here?
Answer: The outcome was “inactive”.

Question: Which outcome does the source give for `CC(=O)C1C(=O)C=C(C)OC1=O` (stereo not given) here?
Answer: The outcome was “inactive”.

Question: For `[O-][n+]1cccc(/C(Cl)=N/OC[C@@H](O)CN2CCCCC2)c1`, which outcome is on record?
Answer: The outcome was “inactive”.

Question: With `CC1CCc2c(N3CCC(O)CC3)c(F)cc3c(=O)c(C(=O)O)cn1c23` (stereo not given) as the molecule, how does the outcome read?
Answer: Its outcome is “inactive”.

Question: With `CC(C)OC(=O)CCC(=O)OC(C)C` as the molecule, how does the outcome read?
Answer: Its outcome is “inactive”.

Question: Which outcome does the source give for `CC(=O)CCc1ccc(OC(C)=O)cc1` here?
Answer: Its outcome is “inactive”.

Question: For `O=C1c2ccccc2C(=O)c2cc(Cl)ccc21`, which activity change, negative = cytotoxicity is on record?
Answer: Its activity change, negative = cytotoxicity is -7.61% [at 8.39 µM].

Question: With `COc1ccc2c(c1)c1c3n2CCN(C)C3=NCC1` as the molecule, how does the outcome read?
Answer: The outcome was “inactive”.

Question: For `CCC(C)C(=O)OCCc1ccccc1` (stereo not given), which outcome is on record?
Answer: The outcome was “inactive”.

Question: For `Fc1ccccc1`, which outcome is on record?
Answer: Its outcome is “inactive”.

Question: Which outcome does the source give for `CC(C)CCOC(=O)c1ccccc1` here?
Answer: The outcome was “inactive”.

Question: Which outcome does the source give for `CCCCCC/C=C/C(=O)OC` here?
Answer: Its outcome is “inactive”.

Question: For `O=C(O)[C@H](O)c1ccccc1`, which outcome is on record?
Answer: Its outcome is “inactive”.

Question: For `CCCCCCCCCOC(=O)c1ccccc1C(=O)OCCCCCCCCC`, which outcome is on record?
Answer: The outcome was “inactive”.

Question: With `COS(=O)(=O)O` as the molecule, how does the outcome read?
Answer: Its outcome is “inactive”.

Question: With `Cn1c(=O)c2c(ncn2CCO)n(C)c1=O` as the molecule, how does the outcome read?
Answer: Its outcome is “inactive”.

Question: Which outcome does the source give for `O=C(O)CSCC(=O)NC1CCSC1=O` (stereo not given) here?
Answer: Its outcome is “inactive”.

Question: Which outcome does the source give for `CC(C)[C@H]1CC[C@H](C)C[C@@H]1O` here?
Answer: Its outcome is “inactive”.

Question: With `OCC(O)CN1CCN(c2ccccc2)CC1` (stereo not given) as the molecule, how does the outcome read?
Answer: Its outcome is “inactive”.

Question: With `O=C(CN1CCNCC1)NC1CCCCC1` as the molecule, how does the outcome read?
Answer: Its outcome is “inactive”.

Question: For `CC(C)Cn1cnc2c1c(=O)n(C)c(=O)n2C`, which outcome is on record?
Answer: The outcome was “inactive”.

Question: Which outcome does the source give for `CCCC(=O)OCCC(C)CCC=C(C)C` (stereo not given) here?
Answer: The outcome was “inactive”.

Question: Which outcome does the source give for `CC(=O)CC(=O)Nc1ccc(C)cc1C` here?
Answer: The outcome was “inactive”.

Question: For `[O]=[Mo](=[O])=[O]`, which activity change, negative = cytotoxicity is on record?
Answer: Its activity change, negative = cytotoxicity is 2.8% [at 18.9 µM].

Question: With `C=CCN1C[C@H](C(=O)N(CCCN(C)C)C(=O)NCC)C[C@@H]2c3cccc4[nH]cc(c34)C[C@H]21` as the molecule, how does the outcome read?
Answer: The outcome was “inactive”.

Question: Which outcome does the source give for `OCCN1CCOCC1` here?
Answer: The outcome was “inactive”.

Question: With `Cc1cc(-c2ccccc2)nnc1NCCN1CCOCC1` as the molecule, how does the outcome read?
Answer: The outcome was “inactive”.

Question: For `CC(O)CC(C)O` (stereo not given), which outcome is on record?
Answer: The outcome was “inactive”.

Question: For `CCCCOCCOC(=O)COc1ccc(Cl)cc1Cl`, which outcome is on record?
Answer: Its outcome is “inactive”.

Question: Which outcome does the source give for `CC(S)C(C)S` (stereo not given) here?
Answer: The outcome was “inactive”.

Question: With `O=C1CCC(=O)N1Cl` as the molecule, how does the outcome read?
Answer: Its outcome is “inactive”.

Question: With `C=C(C)[C@@H]1CC=C(C)CC1` as the molecule, how does the outcome read?
Answer: Its outcome is “inactive”.

Question: With `CCO` as the molecule, how does the outcome read?
Answer: Its outcome is “inactive”.
